# Compound activity: PubChem BioAssay, several laboratories
# An excerpt weighted towards active compounds, which were near 5.9% of everything screened.
# NR0B1 inh: inhibits human nuclear receptor DAX1. HEK293 Gal4-DAX1 luciferase reporter, luminescence. inhibition, % at 6.75 µM. 340,000 tested, 0.99% active. AID 504766;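 active means inhibition above the mean over all tested compounds plus 3 SD, cut at about 4.2% in these data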;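 further: inhibition shows as a rise in luminescence from relieved DAX1 repression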
# AHR activator: activates the human aryl hydrocarbon receptor; 320,000 tested, 2.5% active; AID 2796; P35869; activation, % at 5 µM; AHR-responsive luciferase reporter cells, luminescence; in the data active means activation above about 47%
# Target sequence (P35869 whole entry, looked up): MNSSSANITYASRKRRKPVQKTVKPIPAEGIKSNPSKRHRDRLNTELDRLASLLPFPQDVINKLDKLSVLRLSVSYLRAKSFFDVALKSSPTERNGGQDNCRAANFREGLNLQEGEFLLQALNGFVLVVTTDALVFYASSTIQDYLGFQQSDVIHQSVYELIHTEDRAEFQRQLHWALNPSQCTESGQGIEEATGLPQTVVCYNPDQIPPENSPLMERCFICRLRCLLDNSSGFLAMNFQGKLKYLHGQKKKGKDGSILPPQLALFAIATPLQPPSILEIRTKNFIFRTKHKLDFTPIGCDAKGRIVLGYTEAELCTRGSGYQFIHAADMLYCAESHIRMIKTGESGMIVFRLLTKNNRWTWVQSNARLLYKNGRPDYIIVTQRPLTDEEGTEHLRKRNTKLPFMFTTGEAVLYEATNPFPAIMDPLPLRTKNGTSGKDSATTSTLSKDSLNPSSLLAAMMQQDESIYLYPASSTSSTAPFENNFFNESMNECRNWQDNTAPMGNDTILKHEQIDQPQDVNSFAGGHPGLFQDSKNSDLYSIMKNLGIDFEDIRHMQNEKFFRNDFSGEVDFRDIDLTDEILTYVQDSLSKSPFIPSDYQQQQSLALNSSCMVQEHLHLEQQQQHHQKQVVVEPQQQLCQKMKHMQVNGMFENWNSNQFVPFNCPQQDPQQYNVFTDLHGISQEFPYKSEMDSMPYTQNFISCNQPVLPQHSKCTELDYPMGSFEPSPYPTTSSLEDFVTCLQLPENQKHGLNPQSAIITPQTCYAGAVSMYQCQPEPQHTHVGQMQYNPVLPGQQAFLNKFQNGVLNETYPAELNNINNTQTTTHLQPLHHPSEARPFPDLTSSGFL
# HSF1 inh: HSF1 inhibition | NIH3T3-HGL HSE-luciferase, MG132-induced, luminescence 8 h; stronger effect = lower value | 300,000 tested, 0.77% active | activity change, negative = inhibition, % at 7.5 µM (by protocol);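 active means more than half of replicate wells show activity change below -50%, luminescence cut by over half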;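 further: luciferase reports HSF-1 transcriptional activity via heat shock element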
# HSP90 inh: inhibitors of HSP90 luciferase refolding in rabbit reticulocyte lysate | inhibition, % at 5.6 µM | luciferase refolding luminescence, 3 h | AID 1789 | 290,000 tested, 0.91% active;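 active means inhibition above the screen-wide mean plus 3 SD, computed separately per campaign, cut at about 16% in these data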;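 further: inhibitors lower the luminescence because luciferase stays unfolded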
# GAA850 FXN act: increases GAA850 frataxin promoter reporter activity | 360,000 tested, 0.56% active | activation, % at 6 µM | AID 540364 | HEK293 lucGAA850 FXN promoter luciferase reporter, 24 h; percent of 10 µM SAHA response;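 active means activation above the average of all compounds screened plus 3 SD, cutoff fixed separately per campaign, cut at about 7.5% in these data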
# HSF1 activator: increases HSF-1 driven luciferase reporter signal. AID 504408. activation, % at 9 µM. 300,000 tested, 1.7% active. NIH3T3-HGL HSF-1 luciferase reporter, MG132, 8 h; 100% = twice DMSO control signal;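 active means mean replicate activation of at least 50% with a set share of replicates each reaching 50%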
# Hits are given with their value; - = inactive; . = no result shown.
SMILES,NR0B1 inh,AHR activator,HSF1 inh,HSP90 inh,GAA850 FXN act,HSF1 activator
CCOC(=O)Cn1nnnc1C(C(C)C)N(Cc1cc2c(C)cc(C)cc2[nH]c1=O)C1CCCC1 (stereo not given),-,-,-,-,-,123
COc1ccc(S(=O)(=O)Nc2ccc(C)cn2)cc1,4.6,-,-,-,-,-
NC(=S)COc1ccccc1,-,-,-,-,-,-
COCc1c(C#N)c(NCCc2ccccc2)nc(C)c1[N+](=O)[O-],-,78.0,-,-,-,-
Brc1ccc(-c2ccc(CNCc3ccccn3)o2)cc1,-,-,-,-,-,-
COc1ccc(CCNC2CC(=O)N(CCc3ccccc3)C2=O)cc1 (stereo not given),4.5,-,-,-,-,-
CCCc1cc(=O)[nH]c(SCC(=O)Nc2oc(C)c3c(C)n[nH]c(=O)c23)n1,-,-,-,.,-,-
CC1(C)CC(=O)C(C2C3=C(CC(C)(C)CC3=O)Oc3ccccc32)=C(O)C1 (stereo not given),-,-,-,-,-,-
Cc1ccc(NC(=O)CN(C)C2CCCCC2)cc1Cl,-,.,-81.7,-,-,-
O=C(c1ccco1)N1CCN(C(=O)N2CCOCC2)CC1,-,-,-,-,-,71.4
COc1ccc(NC(=O)C(=O)NCCN2CCN(C(=O)c3cccc(Br)c3)CC2)cc1,-,-,-,-,-,-
Cc1cccc(N2CCN(S(=O)(=O)c3c(C)[nH]c(C)c3C(=O)N3CCCC3)CC2C)c1 (stereo not given),-,-,-,-,-,55
O=C(C1CCC(CNc2c(N3CCCCC3)c(=O)c2=O)CC1)N1CCCC1 (stereo not given),5.5,-,-,-,-,-
COc1ccc(C2CC(c3ccc4ccccc4c3OC(C)=O)=NN2C(C)=O)cc1 (stereo not given),5.4,-,-,-,-,93.7
COc1ccc(N2C(=O)CC(NNc3nc4ccccc4s3)C2=O)cc1 (stereo not given),.,-,-,-,-,114
Cc1ccc(O)c(NC(=O)c2onc(C)c2Cl)c1,-,72,-,-,-,155
O=C(Nc1ccc(-c2nc3ccccc3o2)cc1)c1ccc(N2CCOCC2)c([N+](=O)[O-])c1,-,54,-,-,-,-
O=C1c2ccccc2NC(c2cccc(Cl)c2)N1N=C1CCCCCC1 (stereo not given),4.9,-,-,-,-,-
COCCCN1C(=O)c2ccc(C(=O)Nc3ccccc3OC)cc2C1=O,-,67,-,-,-,-
COc1ccccc1C(=O)NCCC(=O)N(C)Cc1ccc(C)o1,-,-,-,-,-,-
Cc1cccc(C(=O)Oc2ccc(/C=N/NC(=O)c3ccc(O)cc3)cc2)c1,-,.,-,-,-,-
Cn1cc([N+](=O)[O-])c(C(=O)NCc2cc3cc(Cl)ccc3[nH]2)n1,-,48.5,-,-,-,-
N#CC1=C(N)N(c2ncn[nH]2)C2=C(C(=O)CCC2)C1c1ccccc1 (stereo not given),-,-,-,-,-,-
COC(=O)c1ccc(/C=C(\C#N)c2nc3ccccc3s2)cc1,-,-,-,-,-,-
CC(=O)c1c(N)[nH]c(-c2ccccc2)nc1=S,-,62.4,-,-,-,-
SMILES,NR0B1 inh,AHR activator,HSF1 inh,HSP90 inh,GAA850 FXN act,HSF1 activator
CC(C)c1ccc(/C=C(\c2nc3ccccc3[nH]2)S(=O)(=O)c2ccccc2)cc1,-,-,-,-,-,102
CCOc1ccc(/C=N/NC(=O)c2cc3c(OC)cc(OC)c(OC)c3[nH]2)cc1,-,48,-,-,-,-
O=C1Nc2ccc(Br)cc2C12NNc1ccccc1O2 (stereo not given),-,60,-,-,-,-
Cc1ccc(S(=O)(=O)c2ncccc2[N+](=O)[O-])cc1,-,-,-97,-,-,-
CCCCNC(=O)c1ccc(CS(=O)(=O)c2ccc(C)cc2)o1,-,-,-,-,-,-
CCCc1cc(=O)[nH]c(SCC(=O)c2c(C)[nH]c3ccccc23)n1,-,60,-,-,-,-
Cc1ccc(OCC(O)CN2C(=O)NC(C)(C)C2=O)c(C)c1 (stereo not given),-,-,-,-,-,-
CC(=O)N1CCN(Cc2nc3cc(NC(=O)Cn4nc(C)c5ccccc5c4=O)ccc3n2C)CC1,-,-,-,-,-,-
CSc1nc(C)cc(Oc2ccc(=O)[nH]n2)n1,5.8,-,-,-,-,-
CNC(=O)C[C@H]1C(=O)N(CCc2ccccc2)C[C@@H]1C,-,.,.,.,-,.
O=C(Cn1ncc(Cl)c(Cl)c1=O)c1ccc(Cl)cc1,-,-,-,-,-,56
CCCCN1CC(COCc2ccccc2)Oc2cccc(Oc3ccc(F)cc3)c2S1(=O)=O (stereo not given),-,.,.,.,-,.
COc1ccccc1NC(=O)CC1Nc2ccccc2NC1=O (stereo not given),-,56.3,-,-,-,-
Oc1[nH]c(N=C2N=c3ccccc3=N2)c2ccccc12,-,58,-,-,-,288
c1ccc(OCc2nn3c(-c4n[nH]c5c4CCC5)nnc3s2)cc1,-,68,-,.,-,-
Cc1c(NC(=O)c2ccccc2NC(=O)c2ccccc2)cccc1C(=O)O,-,-,-,-,-,-
[O-][n+]1c2ccccc2c2n1CCCN=C2c1ccc(Cl)cc1,-,51.0,-,.,-,-
O=C(NCC(=O)N(CC1CCCO1)C(C(=O)NC1CCCCC1)c1cccnc1)c1cccs1 (stereo not given),5.0,-,-,-,-,-
O=[N+]([O-])c1ccc(C2=Nc3cc(Cl)ccc3OC2)cc1,-,67,-,-,-,-
CCN(CC(=O)Nc1ccc(OC)cc1)C(=O)c1ccc(N2C(=O)CCC2=O)cc1,-,-,.,.,-,.
CC(C)C(NC(=O)OCc1ccccc1)C(=O)NCc1ccc(C(=O)O)cc1 (stereo not given),-,-,-,-,-,-
O=C(Cc1cccc(NC(=O)C2CCN(C(=O)C3CCCCC3)CC2)c1)Nc1cccc(C(=O)N2CCOCC2)c1,-,.,.,.,-,.
O=C(C#Cc1cccc([N+](=O)[O-])c1)c1ccccc1,-,-,-,-,-,97
Cc1nc(C(=O)NCC(=O)c2ccccc2)c(C(F)(F)F)o1,-,-,-,-,-,-
COCC(C)NC(=O)c1oc2c(c1C)C1(CCC2)SCCS1 (stereo not given),-,-,-,-,-,-
Cc1ccc(SCC(=O)Nc2ccc(-c3nnc(-c4ccco4)o3)cc2)cc1,-,-,-,-,-,77.7
CCN(CC)C(=O)c1csc([C@@H]2O[C@H](CO)[C@H](O)[C@H](O)[C@H]2O)n1,.,.,.,.,-,.
CCOC(=O)Cc1cc(=O)[nH]n(-c2ccccc2)c1=O,-,.,.,.,-,.
